# Compound activity: PubChem BioAssay, Sanford-Burnham Center for Chemical Genomics
# Only some compounds are listed: those with a hit (about 3% of all), similar ones and a draw of the others.
# SENP8 block-1 = SENP8 protease inhibitors, primary screen, biochemical, luminescence. Sentrin-specific protease 8 (Homo sapiens), Q96LD8. purified SENP8, Z-RLRGG-aminoluciferin cleavage. inhibition, % at 10 µM. hit rate 1.2% among 330,000. AID 2540, 2010; in the data active = inhibition above about 50%
# SENP7 inh = SENP7 protease inhibitors, primary screen, biochemical, luminescence, uHTS; recombinant SENP7, Z-RLRGG-aminoluciferin luminescence, 40 min; hit rate 1.5% among 330,000; Sentrin-specific protease 7 (Homo sapiens), Q9BQF6; inhibition, % at 5 µM; AID 434973, 2010;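 active = inhibition above about 50% at the single test dose, limit read from the data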;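 note: plate controls were DMSO with enzyme for no effect and no enzyme buffer wells for full effect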
# TRAIL sens C8 = viability loss with TRAIL in NB7+C8 cells, primary screen, TRAIL sensitizer project, cell-based, ATPlite luminescence; hit rate 1% among 360,000; inhibition (viability loss, TRAIL sensitization), % at 10 µM;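 active = compounds causing at least 50% loss of cell viability in the single-dose screen, relative to plate controls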
# SENP6 inh = SENP6 protease inhibitors, primary screen, biochemical, luminescence, uHTS | Sentrin-specific protease 6 (Homo sapiens), Q9GZR1 | Recombinant SENP6 catalytic domain, aminoluciferin luminescence | inhibition, % at 10 µM | hit rate 1.8% among 330,000;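 active = inhibition above about 50% at the single tested dose, limit read from the data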;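 note: plate controls were DMSO wells with enzyme for no effect and DMSO wells lacking enzyme for full effect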
# Target sequence (Q9GZR1 628-1112 limits assumed): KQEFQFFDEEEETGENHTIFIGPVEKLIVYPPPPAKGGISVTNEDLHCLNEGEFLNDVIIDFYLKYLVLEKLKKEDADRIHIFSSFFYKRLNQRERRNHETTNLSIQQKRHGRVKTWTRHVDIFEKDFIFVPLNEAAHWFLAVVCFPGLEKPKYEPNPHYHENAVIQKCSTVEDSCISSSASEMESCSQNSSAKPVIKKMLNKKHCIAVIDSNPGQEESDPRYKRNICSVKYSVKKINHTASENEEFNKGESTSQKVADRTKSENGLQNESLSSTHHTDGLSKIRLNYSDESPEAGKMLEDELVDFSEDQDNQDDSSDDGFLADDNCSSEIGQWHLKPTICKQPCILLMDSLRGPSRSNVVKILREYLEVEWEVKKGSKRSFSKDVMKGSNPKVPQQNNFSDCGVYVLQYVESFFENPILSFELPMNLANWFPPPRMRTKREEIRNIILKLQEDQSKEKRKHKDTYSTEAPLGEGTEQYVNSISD
# PPC-1+TRAIL kill = compounds killing PPC-1 cancer cells with TRAIL present, primary screen, TRAIL potentiator project, ATPLite luminescence, uHTS. AID 1443, 2008. cell killing (% activity), % at 4 µM or 5 µM. hit rate 0.41% among 220,000. PPC-1 cells + TRAIL, ATPLite viability luminescence;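 active = cell killing above 50% in the first pass at 4 µM, then a duplicate retest at 5 µM averaging 50% or more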;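 note: plate controls were cells with TRAIL plus DMSO for no effect and medium-only wells lacking cells for full effect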
# SENP8 block-2 = human SENP8 protease inhibitors, primary screen, biochemical, fluorescence, Nedd8 protein substrate, uHTS; AID 602440, 2012; Sentrin-specific protease 8 (Homo sapiens), Q96LD8; inhibition, % at 20 µM; recombinant SENP8; hit rate 0.64% among 360,000; in the data active = inhibition mostly above about 40%, no sharp cut-off; inactive = mostly below about 27%
# Active calls of the source: *; · = no result shown.
SMILES,SENP8 block-1,SENP7 inh,TRAIL sens C8,SENP6 inh,PPC-1+TRAIL kill,SENP8 block-2
Cc1ccc2nc(-c3ccc(NC(=O)C(C)N4C(=O)c5ccccc5C4=O)cc3)sc2c1 (configuration not stated),8.0,0.0,17.1,1.2,-0.4,-386.7
CCOc1ccc2nc(NC(=O)NC3CCCCC3)sc2c1,-1.6,2.5,1.1,-3.7,9.3,15.4
O=C(NCc1ccccc1Cl)c1cccc2c1C(=O)c1ccc(-c3ccc(OC(F)(F)F)cc3)cc1S2(=O)=O,-0.8,1.1,53.6*,1.8,·,1.7
N#Cc1ccsc1NC(=O)COC(=O)c1ccc(NC(N)=O)cc1,73.3*,68.8*,19.2,49.9,12.4,-1.9
CC(C)(C)c1ccc(OC(=O)Nc2ccc(O)c(C(=O)O)c2)cc1,72.1*,18.2,8.3,83.2*,0.5,-262.7
COc1cc(/C=N/NC(=O)COc2ccc(C)cc2)ccc1OC(=O)c1cccs1,-16.4,-9.8,56.5*,-25.4,45.4,15.8
COC(=O)c1cccc(NC(=O)/C=C/c2ccc([N+](=O)[O-])cc2)c1,-1.8,2.1,71.3*,-1.5,10.4,13.1
CCOC(=O)c1c(CSC(=N)N)n(-c2ccc(C)cc2)c2cc(Br)c(OC(C)=O)cc12,9.8,8.1,93.0*,9.9,17.7,26.8
COc1cc(N)c(Cl)cc1C(=O)OCC(=O)N1CCCCCC1,0.4,1.6,-0.2,6.2,·,5.0
CC(NC(=O)CN1c2cccc3cccc(c23)S1(=O)=O)c1ccc(S(N)(=O)=O)cc1 (configuration not stated),-14.0,13.2,-12.7,-11.8,·,-423.9
c1ccc(-c2cnnc(-c3ccccn3)n2)cc1,17.1,17.7,3.1,17.5,·,25.9
O=C(N/N=C/c1ccc(O)c2ncccc12)c1cccc(Br)c1,1.2,0.2,55.5*,-4.8,19.2,-104.6
Cc1ccc(N2C(=O)[C@@H]3[C@H](C2=O)C2c4ccccc4C=CN2[C@@H]3C(=O)c2ccco2)c(C)c1 (some centres not stated),41.6,50.9*,-10.8,42.5,13.2,-122.6
CCCCN(CC)CCCNC(=O)C1c2ccccc2C(=O)N(C)C1c1cn(C)c2ccccc12 (configuration not stated),-4.8,-2.1,61.4*,-3.9,-8.4,23.2
Clc1nc2ccccc2cc1/C=N/Nc1nc2ccccc2[nH]1,-12.8,-6.8,83.3*,0.3,37.2,-15.4
CC(Nc1cc(N2CCNCC2)ccc1[N+](=O)[O-])c1ccccc1 (configuration not stated),-6.5,-4.0,-4.6,-2.7,14.6,35.3
Cc1ccc(-c2nc3ccccn3c2C=O)cc1,28.3,40.9,18.7,45.3,17.1,-0.3
O=C(O)c1ccc(N/N=C/c2ccc(-c3ccccc3)cc2)cc1,·,·,5.9,·,7.9,-340.3
COc1ccc(OC)c(N(CCN2C(=O)c3ccccc3C2=O)C(=O)CCl)c1,·,·,94.3*,·,·,8.9
CCCN(C)C[C@@H]1Oc2ncc(Br)cc2C(=O)N([C@@H](C)CO)C[C@H]1C,·,·,-8.9,·,·,14.2
Cc1ccc(NC(=O)COC(=O)c2c(C)nn(-c3ccccc3)c2C)cc1,-4.4,4.6,9.3,4.2,·,1.9
COc1ccc(C(=O)Nc2cccc(-c3ccc(N4CCOCC4)nn3)c2)cc1OC,6.8,27.5,64.0*,30.2,·,-18.8
CN(C1=C(N2CCCCC2)C(=O)c2ccccc2C1=O)c1ccccc1,19.3,14.6,7.2,46.3,-13.9,49.4*
CCN(CC)C1CC(=O)N(c2cccc(Cl)c2)C1=O (configuration not stated),13.0,5.6,-2.1,0.6,·,10.2
CC(=O)N1CCc2cc(NC(=O)C3(C)CCN3Cc3ccccc3OC(F)F)ccc21 (configuration not stated),·,·,30.7,·,·,19.4
SMILES,SENP8 block-1,SENP7 inh,TRAIL sens C8,SENP6 inh,PPC-1+TRAIL kill,SENP8 block-2
CN(C)c1ccc(Cc2cc3c(O)ccc(O)c3cc(Cc3ccc(N(C)C)cc3)c2=O)cc1,·,·,-3.9,·,·,51.7*
CCc1c(C)[nH]c2c(C)cccc2c1=O,-3.4,-4.3,52.0*,-0.8,3.4,3.1
CC1(C)CC(Cc2ccc(C(=O)c3ccccc3)cc2)N(C(=O)OC(C)(C)C)N1 (configuration not stated),·,·,15.9,·,·,-30.9
O=C(Nc1ccc2c(c1)OCO2)c1ccncc1,-17.4,-14.9,1.8,-2.8,-2.3,14.2
COc1cc(C(=O)OCC(=O)c2ccccc2)cc2c1OCCO2,-20.4,-10.2,0.6,1.0,·,8.5
CCOc1cc(C)c(S(=O)(=O)Nc2ccc3cn[nH]c3c2)cc1C,-3.5,1.5,7.4,-4.7,34.1,10.3
Nc1nnnn1/N=C/C(Br)=C/c1ccccc1,-1.6,6.6,58.5*,-4.6,7.6,15.3
